Growth data for 17 molecules are collected here from PubChem BioAssay (NCI).

Common to all, as to assay: NCI-60 one-dose screen, 48 h (100 = growth as untreated, 0 = no growth, -100 = all killed)
One assay has as its system BT-549 breast. Conditions: 10 µM unless noted.
Another assay deals with MDA-MB-435 melanoma. To be noted: 10 µM unless noted.
The test system of the next assay is SW-620 colon. Conditions: 10 µM unless noted.
The test system of the next assay is MCF7 breast. To be noted: 10 µM.
Another assay concerns HCT-116 colon. Conditions: 10 µM unless noted.
In another assay the test system is HCC-2998 colon. Conditions: 10 µM unless noted.
Another assay has as its system KM12 colon. To be noted: 10 µM unless noted.

Molecules are shown by their SMILES. The panel holds about 83,000 compounds, 20% with a hit somewhere; the sample as a whole holds those more often.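 Interpretation: 100, growth as untreated; towards 0, rising growth inhibition; 0, no net growth; 0 to -100, cell death. Compounds scoring below 10 were considered active.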 Values without a mark were called inactive. Calls of active or inactive are those of the source.

Regarding `Cc1ccc(Nc2nc(N)c3ccccc3n2)cc1Cl`, the growth is 85.8% with BT-549 breast; 92.1% with MDA-MB-435 melanoma; 67.7% in the assay on SW-620 colon; 68.7% in the assay on MCF7 breast; 28.8% in the assay on HCT-116 colon; 51.6% in the assay on HCC-2998 colon. For the same molecule, the growth with KM12 colon is 56%.

As to `Cc1ccc2sc3c(NCCCNCCO)nc4ccccc4c3c(=O)c2c1`, the growth in the assay with BT-549 breast is 90.2%; with MDA-MB-435 melanoma it was -80% (active); in the assay with SW-620 colon it was -78.2% (active); in the assay on MCF7 breast, -78.8% (active); with HCT-116 colon, -67% (active); with HCC-2998 colon, -75.5% (active). In the assay on KM12 colon, the growth is -50.4% (active).

Consider `CN1C(=O)N(C)C2Nn3c(s/c(=C4\C(=O)N(CCc5ccccc5)c5ccccc54)c3=O)=NC21` (centres undefined), for which the growth was 72.5% with BT-549 breast; 5.64% (active) in the assay on MDA-MB-435 melanoma; 51.9% in the assay with SW-620 colon; 43.2% in the assay with MCF7 breast; 37.2% in the assay on HCT-116 colon; 85.9% with HCC-2998 colon. The growth in the assay with KM12 colon is 66.1%.

For the molecule `Cc1ccc2cccc(Oc3ccc(Nc4ncnc5onc(-c6ccccc6)c45)cc3)c2n1`, the growth in the assay on BT-549 breast was 93.3%; in the assay on MDA-MB-435 melanoma, 79.9%; in the assay on SW-620 colon, 87%; with MCF7 breast it was 79.5%; with HCT-116 colon it was 58.5%; in the assay with HCC-2998 colon, 100%. The growth in the assay with KM12 colon was 63.8%.

`Cc1[nH]c2ccccc2c(=O)c1CC=C(Cl)Cl`: the growth is 135% with BT-549 breast; 47.5% with MDA-MB-435 melanoma; 10.5% in the assay with SW-620 colon; -88.7% (active) with MCF7 breast; -65.6% (active) with HCT-116 colon; 59.3% in the assay on HCC-2998 colon. Further, the growth in the assay with KM12 colon was 18.2%.

Take `Oc1ccc(-c2nc(-c3ccc4oc5ccc(-c6[nH]c(-c7ccc(O)cc7)nc6-c6ccccc6)cc5c4c3)c(-c3ccccc3)[nH]2)cc1`: the growth was 57.2% in the assay on BT-549 breast; 43.5% with MDA-MB-435 melanoma; 54.7% with SW-620 colon; 50.7% in the assay with MCF7 breast; 31.3% in the assay on HCT-116 colon; 62.3% in the assay on HCC-2998 colon. Moreover, the growth in the assay on KM12 colon was 50.8%.

For `CCOc1cccc(/C=N/NC(=O)C(=O)Nc2cccc(C(F)(F)F)c2)c1O`, the growth was 45.4% in the assay with BT-549 breast; 49.6% in the assay with MDA-MB-435 melanoma; 32% in the assay with SW-620 colon; 11.8% in the assay on MCF7 breast; 32% in the assay with HCT-116 colon; 5.43% (active) with HCC-2998 colon. The growth in the assay with KM12 colon is 27.8%.

As for `O=C(c1nc2ccccc2[nH]1)C1C(c2ccc([N+](=O)[O-])cc2)C2CC3CCCCC3N2[C@@]12C(=O)Nc1cc(Cl)ccc12` (some centres undefined), the growth with BT-549 breast is 46.9%; in the assay with MDA-MB-435 melanoma, 23%; in the assay on SW-620 colon, 31.6%; in the assay with MCF7 breast it was 7.25% (active); with HCT-116 colon, 17.9%; in the assay with HCC-2998 colon it was 31.6%. The growth in the assay on KM12 colon is 29.1%.

Turning to `Cc1ccc(N=NC2C(=O)N(c3ccc(Cl)cc3)N(c3ccc(Cl)cc3)C2=O)cc1`, the growth in the assay with BT-549 breast was 95.2%; in the assay with MDA-MB-435 melanoma, 103%; in the assay with SW-620 colon, 96.4%; with MCF7 breast it was 85.5%; in the assay with HCT-116 colon, 97.2%; in the assay on HCC-2998 colon it was 109%. Also, the growth in the assay with KM12 colon was 90.3%.

For `O=C(c1nc2ccccc2[nH]1)C1[C@@H](c2cccc(O)c2)C2CC3CCCCC3N2[C@@]12C(=O)Nc1cc(Cl)ccc12` (some centres undefined), the growth in the assay with BT-549 breast is 62.5%; with MDA-MB-435 melanoma it was 29.3%; in the assay with SW-620 colon, 39.3%; in the assay on MCF7 breast, 18.9%; in the assay on HCT-116 colon, 31.5%; in the assay with HCC-2998 colon it was 33.8%. Further, the growth with KM12 colon is 34.9%.

As to `Cc1ccc(OCCCCCCNCCO)c(C)c1`, the growth with BT-549 breast was 27.6%; in the assay on MDA-MB-435 melanoma, 15.2%; in the assay on SW-620 colon, 18.1%; with MCF7 breast it was 9.1% (active); with HCT-116 colon, 19.1%; in the assay on HCC-2998 colon it was -6.64% (active). Further, the growth in the assay on KM12 colon was 15.1%.

For the molecule `COc1cc(/C=C2\CN(C)C/C(=C\c3cc(CN4CCCC4)c(O)c(OC)c3)C2=O)cc(CN2CCCC2)c1O`, the growth was 94.1% in the assay on BT-549 breast; 67.6% with MDA-MB-435 melanoma; 54.5% in the assay on SW-620 colon; 26.3% in the assay on MCF7 breast; 40.4% in the assay with HCT-116 colon; 96% in the assay on HCC-2998 colon. In the assay on KM12 colon, the growth was 48.3%.

On to `CCCCCCn1c(=N)n(CC(O)COc2cccc(C)c2)c2ccccc21` (centres undefined), for which the growth in the assay with BT-549 breast was 36.6%; in the assay on MDA-MB-435 melanoma, -77.3% (active); with SW-620 colon it was -65.9% (active); in the assay with MCF7 breast, -51.6% (active); in the assay on HCT-116 colon, -33.8% (active); with HCC-2998 colon, -87.1% (active). Further, the growth with KM12 colon is -43.8% (active).

Take `Cn1c(C(=O)c2cccc3ccccc23)nc2ccccc21`: the growth in the assay with BT-549 breast is 13%; with MDA-MB-435 melanoma it was 17.4%; with SW-620 colon, 22.4%; in the assay on MCF7 breast, 15.6%; in the assay with HCT-116 colon it was 22.7%; with HCC-2998 colon, 6.79% (active). In addition, the growth with KM12 colon was 25.9%.

On to `COc1ccc(Cn2c(Br)c3c(c2Br)-c2nc(N)sc2CC3)cc1`, for which the growth is 51.4% in the assay with BT-549 breast; -40.6% (active) in the assay on MDA-MB-435 melanoma; 16% with SW-620 colon; 17.7% in the assay with MCF7 breast; 17.8% with HCT-116 colon; 66.9% with HCC-2998 colon. Further, in the assay on KM12 colon, the growth is 29.6%.

Regarding `CCCCCCc1cc2cc(-c3csc(/C=C/c4ccccc4)n3)c(=O)oc2cc1O`, the growth with BT-549 breast is 41.4%; with MDA-MB-435 melanoma it was -72.2% (active); in the assay on SW-620 colon it was 1.96% (active); in the assay on MCF7 breast, 8.1% (active); in the assay on HCT-116 colon, 12%; in the assay with HCC-2998 colon, -25.1% (active). Moreover, in the assay on KM12 colon, the growth was 15.8%.

`NC1(N2SC(S)=C3CCCC=C32)CCCCC1`: the growth in the assay with BT-549 breast was 118%; in the assay on MDA-MB-435 melanoma it was 107%; in the assay with SW-620 colon, 99.3%; with MCF7 breast, 95.4%; in the assay with HCT-116 colon, 98.4%; in the assay with HCC-2998 colon it was 101%. Moreover, the growth in the assay with KM12 colon was 102%.
